Screening data from PubChem BioAssay.
Hits are enriched below; roughly 3.9% of the tested compounds scored in any of these assays.
ALR inh: inhibitors of human sulfhydryl oxidase ALR; AID 485317; actives 3.8% (n = 290,000); inhibition, % (concentration not given with the values); P55789; purified ALR, DTT oxidation, H2O2 HRP-luminol luminescence;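 active = mean replicate inhibition above about 79%, with every replicate also reaching it, limit read from the data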
Target sequence (P55789 whole entry, looked up): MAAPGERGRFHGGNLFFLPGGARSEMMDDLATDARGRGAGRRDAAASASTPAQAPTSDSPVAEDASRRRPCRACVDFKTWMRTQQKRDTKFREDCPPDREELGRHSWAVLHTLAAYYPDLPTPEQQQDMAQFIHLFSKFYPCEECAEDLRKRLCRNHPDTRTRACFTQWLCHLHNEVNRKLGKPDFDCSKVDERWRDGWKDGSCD
SUMO Mot1 rescue: blocks SUMOylation pathway, rescuing yeast Mot1-301 growth | S. cerevisiae Mot1-301 growth rescue, ATP luminescence, 38.5C; percent above DMSO median, 100 means doubled | growth rescue, % at 18.8 µM | actives 1% (n = 320,000) | AID 2716;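 active = every valid replicate shows activation above 250% relative to neutral control wells; inactive = the rest, any valid replicate at or below 250%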;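 note: OY570 slx delta 5 strain wells were the positive control but not used for scaling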
CDK5 p35 inh: CDK5/p35 (human) kinase inhibition; Q00535+Q15078; Recombinant CDK5/p35, ADP-Glo luminescence, 60 min; inhibition, % at 10 µM; actives 0.01% (n = 330,000);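 active = highest replicate inhibition of at least 50% and at least 75% of replicates reaching 50%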;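 note: plate controls were DMSO neutral control for no effect and GW8510 at 10 µM for full effect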
CASP6 VEID inh: inhibitors of human caspase-6. actives 0.53% (n = 350,000). purified caspase-6, Z-VEID-R110 cleavage fluorescence. inhibition, % at 12.5 µM. P55212;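 active = mean inhibition across replicates at least about 35%, with every replicate also reaching that limit, limit read from the data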;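 note: 0% = median of neutral control wells and 100% = no fluorescence left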
Target sequence (P55212 24-179 limits assumed): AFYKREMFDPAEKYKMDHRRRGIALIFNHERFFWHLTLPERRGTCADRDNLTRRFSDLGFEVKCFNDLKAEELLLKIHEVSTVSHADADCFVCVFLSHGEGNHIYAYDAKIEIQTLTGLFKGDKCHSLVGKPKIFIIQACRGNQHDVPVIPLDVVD
Target sequence (P55212 194-293 limits assumed): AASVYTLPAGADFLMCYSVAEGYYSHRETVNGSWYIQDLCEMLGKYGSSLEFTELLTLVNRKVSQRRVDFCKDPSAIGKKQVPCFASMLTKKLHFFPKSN
NSD2 inh: inhibitors of human histone methyltransferase NSD2 | O96028 | NSD2 peptide methylation, AlphaScreen, 120 min | inhibition, % at 12.5 µM | actives 0.54% (n = 310,000) | AID 743445; in the data active = inhibition above about 50%
N-glyco inh: N-linked glycosylation inhibition; AID 588692; reporter increase, % at 12.5 µM; D54 ERlucT glycosylation luciferase reporter, 24 h; percent of 100 nM tunicamycin response; actives 0.23% (n = 360,000);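 active = mean luciferase reporter signal, scaled so untreated is 0 and the glycosylation-blocking control 100, at or above a set limit in every replicate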;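 note: luciferase carries N-glycosylation sites so blocking glycosylation raises the light; 0% = median of neutral control wells and 100% = median of 100 nM tunicamycin wells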
Active calls of the source: *; nt = no result shown.

SMILES	ALR inh	SUMO Mot1 rescue	CDK5 p35 inh	CASP6 VEID inh	NSD2 inh	N-glyco inh
CCOC(=O)c1ccc(NC(=O)CSC(=S)N2CCOCC2)cc1	100*	11	-1	-2	-2	1
C[C@@H]1CCCCO[C@H](CN(C)C(=O)Nc2cccc3ccccc23)[C@H](C)CN([C@@H](C)CO)C(=O)c2cc(NC(=O)Nc3ccc(F)cc3)ccc2O1	nt	nt	nt	-1	nt	nt
c1ccc2sc(-c3ccncc3)nc2c1	-5	3	-1	-1	0	2
CNc1sc(C(=O)c2ccc(F)cc2)c(N)c1-c1nc2ccccc2s1	91*	-9	3	nt	3	-2
NNc1nc2ccccc2nc1C(F)(F)F	-3	-11	-7	-3	4	0
C/C=C/c1ccc2c(c1)O[C@@H](CN(C)C(=O)C1CCOCC1)[C@H](C)CN([C@@H](C)CO)S2(=O)=O	nt	nt	nt	-1	nt	nt
COc1cccc(C(=O)Nc2ccc3c(c2)OC[C@@H](C)N(C(=O)C2CCCC2)C[C@@H](C)[C@H](OC)CN(C)C3=O)c1	nt	nt	nt	2	nt	nt
COc1ccc(/C=N/NC(=O)C(C)n2nnc3ccccc32)cc1OC (stereo unspecified)	31	11	1	nt	2	0
CCOc1ccc(CCNC(=O)COC(=O)c2ccc(OC)c(OC)c2OC)cc1OCC	0	6	0	-5	-1	0
O=C(NCC[C@@H]1CC[C@@H](NS(=O)(=O)c2ccc(Oc3ccccc3)cc2)[C@H](CO)O1)C1CC1	nt	nt	nt	-2	nt	nt
Cc1cc(NC(=O)CSc2nc3ccsc3c(=O)n2CCCC(=O)NCCc2ccccc2)no1	nt	771*	-1	1	-2	0
CCCNC(=O)C[C@@H]1CC[C@@H]2[C@H](COC[C@@H](O)CN2Cc2cccc(F)c2)O1	nt	nt	nt	-1	nt	nt
C[C@@H]1CCCCO[C@@H](CN(C)S(=O)(=O)c2cccs2)[C@@H](C)CN([C@H](C)CO)C(=O)c2cc(NC(=O)Nc3ccccc3)ccc2O1	nt	nt	nt	-1	nt	nt
CCCCn1nnnc1SCC(=O)Nc1ccc(N(C)C)cc1	99*	-10	2	nt	3	2
COc1cc(OC)cc(-c2nnc(SCC(=O)N3CCCc4ccccc43)o2)c1	-3	-18	0	nt	-1	0
Cc1ccccc1NC(=O)CC1SC(=O)N(c2ccccc2)C1=O (stereo unspecified)	97*	103	-1	nt	3	-1
COc1cc(OC)cc(C(=O)NC(=S)NNC(=O)[C@H]2C[C@@H]2c2ccccc2)c1	99*	-11	0	-4	0	1
COc1ccc(NC(=O)Nc2ccc3c(c2)C(=O)N([C@H](C)CO)C[C@@H](C)[C@@H](CN(C)Cc2ccc(Cl)c(Cl)c2)OCCCC[C@H](C)O3)cc1	nt	nt	nt	1	nt	nt
O=C1/C(=C/c2cccnc2)SC(=S)N1Nc1ccccc1	92*	42	nt	-1	-1	2
O=C(CSc1nc2ccccc2s1)N1CCCCC1	99*	8	1	-1	-4	-5
Cc1cc(Cl)cc(Cl)c1OCC(=O)NCc1ccco1	91*	33	4	nt	nt	0
CCC(C)NC(=O)c1ccc2c(SCC(=O)O)c3c(nc2c1)CCCC3 (stereo unspecified)	97*	-8	1	nt	2	1
O=C1C(=O)N(c2ccc(O)cc2)C(c2ccccc2[N+](=O)[O-])/C1=C(\O)c1ccccc1 (stereo unspecified)	85*	-8	-2	4	23	0
CCOC(=O)C1(Cc2ccccc2C)CCCN(C(=O)CCc2cccnc2)C1 (stereo unspecified)	nt	782*	-4	60*	-1	1
C[C@H](CO)N1C[C@H](C)[C@H](CN(C)S(=O)(=O)c2cccs2)Oc2ccc(NC(=O)Cc3cn(C)c4ccccc34)cc2CC1=O	nt	nt	nt	-2	nt	nt
SMILES	ALR inh	SUMO Mot1 rescue	CDK5 p35 inh	CASP6 VEID inh	NSD2 inh	N-glyco inh
O=C(NCC[C@@H]1CC[C@@H](NC(=O)c2ccccc2F)[C@@H](CO)O1)c1ccc2c(c1)OCO2	nt	nt	nt	-3	nt	nt
CCOC(=O)c1ccc(N=C2NC(=O)CS2)cc1	98*	-4	-1	nt	0	0
COc1cc(C2NC(=S)NC(C)=C2C(=O)OC(C)C)ccc1OC(C)C (stereo unspecified)	96*	nt	2	nt	0	2
O=C(C[C@H]1C=C[C@@H](NC(=O)C2CCOCC2)[C@H](CO)O1)Nc1ccc(-c2ccccc2)cc1	nt	nt	nt	-3	nt	nt
Cc1oc(-c2ccc(Cl)cc2)nc1CS(=O)CC(=O)NCc1cccs1 (stereo unspecified)	99*	-10	0	-1	nt	1
CCc1c(C)nc(SCc2cccnc2)[nH]c1=O	99*	7	1	nt	-5	3
Cc1cccc(N2CCN(C(=O)c3ccc(CS(=O)(=O)c4ccccc4C)o3)CC2C)c1 (stereo unspecified)	95*	-16	1	nt	4	18
CNC[C@@H]1Oc2c(NS(=O)(=O)c3ccc(OC)cc3)cccc2C(=O)N([C@H](C)CO)C[C@H]1C	nt	nt	nt	-5	nt	nt
COc1ccc2c3c([nH]c2c1)[C@@H](CO)N(Cc1ccccc1F)CC31CN(C(=O)C2CCCC2)C1	nt	nt	nt	-2	nt	nt
CCCn1c(CCC(=O)O)ccc1-c1cccs1	99*	9	1	nt	7	1
Cc1oc(-c2ccccc2F)nc1CS(=O)CC(=O)NCc1cccs1 (stereo unspecified)	100*	37	-1	1	nt	-1
C[C@H]1CN([C@@H](C)CO)C(=O)c2cc(/C=C/c3ccccc3)cnc2O[C@H]1CN(C)C(=O)c1ccc(F)cc1	nt	nt	nt	0	nt	nt
Cc1ccsc1C=Nc1ccc(O)cc1	96*	-14	1	nt	nt	9
O=S(=O)(c1ccccc1S(=O)(=O)N1CCCCC1)N1CCCCC1	-3	528	1	1	-5	-1
CCOc1ccccc1NC(=O)CCS(=O)(=O)c1ccc(Br)cc1	3	10	0	71*	-2	-1
CC(=O)c1ccc(NC(=S)NNC(=O)NC2CCCCC2)cc1	94*	12	0	5	nt	6
Cc1noc(C)c1CSCC(=O)NC1=NCCS1	97*	-4	0	nt	11	1
Nc1cccc(/C=C/c2ccncc2)c1	99*	14	0	-1	-1	0
Cc1noc(C)c1NC(=O)Nc1ccc2c(c1)C(=O)N([C@@H](C)CO)C[C@H](C)[C@@H](CN(C)Cc1ccc(C(F)(F)F)cc1)OCCCC[C@H](C)O2	nt	nt	nt	5	nt	nt
C[C@H](CO)N1C[C@H](C)[C@H](CN(C)C(=O)CCCN(C)C)OCCCC[C@H](C)Oc2ccc(NS(=O)(=O)c3cn(C)cn3)cc2C1=O	nt	nt	nt	1	nt	nt
